Test [1] in a line: ATG_CRE_CIS: Attagene CIS-FACTORIAL HepG2 Assay for human cAMP Responsive Element (CRE) binding protein 3 (AID 2282926). To be noted: HepG2 CRE cis-reporter, Attagene multiplexed mRNA; actives raise or lower the signal. The method in brief:
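Endogenous transcription factor activity read via CRE-regulated reporter transcripts in transfected HepG2 cells. After 24 h exposure, RNA was reverse-transcribed, amplified, fluorescently labelled and sized by capillary electrophoresis; gain or loss fitted against DMSO.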

Test [2] addresses CCAAT/enhancer-binding protein beta (Homo sapiens) (UniProt P17676). The experiment in a line: ATG_C_EBP_CIS: Attagene CIS-FACTORIAL HepG2 Assay for human CCAAT/Enhancer Binding Protein (C/EBP) beta (AID 2282927). To be noted: HepG2 Attagene cis-factorial transcription factor reporter; actives raise or lower the signal. The method, boiled down: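 HepG2 transiently transfected with multiplexed reporter units under cis-regulatory promoters reporting endogenous C/EBPb activity. After 24 h exposure, reporter mRNA assayed by RT-PCR, fluorescent labelling, HpaI digestion and capillary electrophoresis; bidirectional fitting versus DMSO.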

Test [3] in a line: ATG_CMV_CIS: Attagene CIS-FACTORIAL HepG2 Assay for human CMV (Internal Marker) (AID 2282928).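 Further: endpoint acts as a background internal control marker rather than a target.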 The conditions noted are these: HepG2 CMV promoter reporter, transcription factor profiling; actives raise or lower the signal. The method, boiled down:
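Readout: fluorescent reporter cDNA fragments separated by capillary electrophoresis after RT-PCR and HpaI cut. Cells: HepG2 carrying transfected cis-promoter reporter constructs, dosed 24 h. Endpoint serves as background internal-marker control, fit bidirectionally versus DMSO.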

Test [4] in a line: ATG_DR4_LXR_CIS: Attagene CIS-FACTORIAL HepG2 Assay for human Liver X Receptor (LXR), DR4 submotif (AID 2282929). The conditions noted are these: HepG2 Attagene DR4 cis-reporter, mRNA transcription; actives raise or lower the signal. The method in brief: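 HepG2, transient MRTU transfection, cis-element (DR4) promoter; 24 h compound exposure; total RNA → oligo(dT) RT → PCR → 6-FAM primer extension → HpaI cut → CE. Gain/loss vs DMSO, bidirectional fit.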

Test [5] can be described thus: ATG_AP_1_CIS: Attagene CIS-FACTORIAL HepG2 Assay for human Activator Protein 1 (AP-1) (AID 2282931). To be noted: HepG2 Attagene cis-factorial AP-1 reporter mRNA; actives raise or lower the signal. The method in brief:
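Transient MRTU transfection of HepG2 → 24 h chemical treatment → RNA isolation, RT-PCR, 6-FAM labelling, HpaI digest → capillary electrophoresis. Fit: bidirectional, DMSO negative control.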

A short description of test [6]: ATG_AP_2_CIS: Attagene CIS-FACTORIAL HepG2 Assay for human Activator Protein 2 (AP-2) (AID 2282932). To be noted: HepG2 AP-2 cis-reporter, Attagene transcription factor profiling; actives raise or lower the signal. The method, boiled down:
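Read-out: fluorescent reporter mRNA via RT-PCR and capillary electrophoresis, 24 h post-dose in transiently transfected HepG2. Endogenous factors drive cis-promoter reporters; gain or loss of signal fitted bidirectionally against DMSO.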

The nature of test [7]: ATG_BRE_CIS: Attagene CIS-FACTORIAL HepG2 Assay for human Bone Morphogenetic Protein (BMP) Response Element (BRE) (AID 2282933). The conditions noted are these: HepG2 BMP response element reporter, Attagene transcription factor profiling; actives raise or lower the signal. The method in brief:
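A HepG2 multiplex reporter system measured inducible reporter mRNA 24 h post-dosing. Detection: RT-PCR, 6-FAM primer extension, HpaI digestion, capillary electrophoresis. Activity fitted bidirectionally relative to DMSO.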

The target of test [8] is Retinoic acid receptor alpha (Homo sapiens) (UniProt P10276). Nature of the test: ATG_DR5_RAR_CIS: Attagene CIS-FACTORIAL HepG2 Assay for human Retinoic Acid Receptor Alpha (RARE), DR5 submotif (AID 2282934). To be noted: HepG2 Attagene cis-factorial RARE DR5 reporter, mRNA; actives raise or lower the signal. The method in brief:
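HepG2 cells transiently transfected with multiplexed reporter units; DR5 cis-element drives reporter through endogenous transcription factors. After 24 h dosing, reporter mRNA quantified by RT-PCR, fluorescent labeling, HpaI digestion and capillary electrophoresis; bidirectional fitting versus DMSO.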

Test [9] deals with Transcription factor E2F1 (Homo sapiens) (UniProt Q01094). The experiment in a line: ATG_E2F_CIS: Attagene CIS-FACTORIAL HepG2 Assay for human E2F Transcription Factor 1 (AID 2282935). The conditions noted are these: HepG2 Attagene cis-reporter, E2F reporter RNA transcripts; actives raise or lower the signal. The method, boiled down:
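Transient MRTU transfection of HepG2; 24 h compound exposure; RNA → oligo(dT) RT → PCR → FAM label → HpaI cut → CE fluorescence. Gain/loss of signal fit against DMSO.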

Test [10] is described as follows: ATG_E_Box_CIS: Attagene CIS-FACTORIAL HepG2 Assay for human Enhancer Box (E-box) (AID 2282936). To be noted: HepG2 E-box cis-reporter transcription, actives raise or lower the signal. The method, boiled down:
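Transiently transfected HepG2, endogenous TF-driven reporters, 24 h dosing. Readout: RT-PCR plus capillary electrophoresis of fluorescent reporter fragments. Gain or loss of signal fitted bidirectionally against DMSO baseline.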

Test [11] in a line: ATG_M_61_CIS: Attagene CIS-FACTORIAL HepG2 Assay for M61 Transcription Factor (Internal Marker) (AID 2282937). To be noted: HepG2 Attagene CIS-FACTORIAL M61 internal marker reporter; actives raise or lower the signal. The method in brief:
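Human liver HepG2, transient MRTU transfection (cis promoter elements), 24 h compound. Total RNA → oligo(dT) RT → PCR → FAM label → HpaI → CE. Internal background marker; bidirectional fitting, DMSO = baseline.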

The nature of test [12]: ATG_EGR_CIS: Attagene CIS-FACTORIAL HepG2 Assay for human Early Growth Response 1 (EGR1) (AID 2282938). The conditions noted are these: HepG2 Attagene CIS-FACTORIAL EGR reporter mRNA; actives raise or lower the signal. The method in brief:
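Transient transfection of human HepG2 with multiple cis-regulated reporter units, chemical exposure 24 h, total RNA isolated. Reverse transcription, PCR, fluorescent labelling and capillary electrophoresis quantify reporter transcripts; activity fitted bidirectionally against DMSO.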

The nature of test [13]: ATG_M_19_CIS: Attagene CIS-FACTORIAL HepG2 Assay for M19 Transcription Factor (Internal Marker) (AID 2282939). To be noted: HepG2 Attagene CIS-FACTORIAL M19 internal marker reporter; actives raise or lower the signal. The method in brief:
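Chemical-treated HepG2 (24 h) with MRTU constructs; reporter transcripts detected by fluorescent RT-PCR fragment analysis on capillary electrophoresis. Internal background marker, DMSO as baseline.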

Test [14] in a line: ATG_ERE_CIS: Attagene CIS-FACTORIAL HepG2 Assay for Estrogen Response Element (ERE) (AID 2282940). To be noted: HepG2 ERE cis-reporter, Attagene RNA transcript; actives raise or lower the signal. The method in brief: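 Human liver cells (HepG2) bearing transiently transfected, promoter-regulated reporter units were exposed 24 h. Reporter mRNA induction was detected by capillary electrophoresis of labelled RT-PCR products and fitted bidirectionally to DMSO.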

Test [15] is described as follows: ATG_Ets_CIS: Attagene CIS-FACTORIAL HepG2 Assay for human Erythroblast Transformation Specific (ETS) (AID 2282941). To be noted: HepG2 ETS cis-reporter transcription, actives raise or lower the signal. The method, boiled down:
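RT-PCR/capillary electrophoresis fluorescence read-out of reporter mRNA; HepG2 transient multi-reporter transfection; 24 h compound exposure; gain or loss of signal fitted bidirectionally relative to DMSO.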

In test [16] the target is Hepatocyte nuclear factor 3-beta (Homo sapiens) (UniProt Q9Y261). The experiment in a line: ATG_FoxA2_CIS: Attagene CIS-FACTORIAL HepG2 Assay for human Forkhead box A2 (FOXA2) (AID 2282942). To be noted: HepG2 cis-reporter transcription factor activity, 24 h; actives raise or lower the signal. The method in brief:
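Transient MRTU transfection of HepG2 liver cells; 24 h treatment; total RNA → oligo(dT) RT → PCR → FAM primer extension → HpaI cut → CE. Bidirectional fit vs DMSO.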

Test [17] can be described thus: ATG_FoxO_CIS: Attagene CIS-FACTORIAL HepG2 Assay for human Forkhead box O (FoxO) (AID 2282943). To be noted: HepG2 Attagene cis-reporter, FoxO element, mRNA; actives raise or lower the signal. The method, boiled down: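 HepG2 cells transiently transfected with cis-element-driven reporter units report endogenous FoxO activity. After 24 h chemical exposure, reporter mRNA quantified by RT-PCR, fluorescent labeling, HpaI digestion and capillary electrophoresis; bidirectional fit versus DMSO.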

The nature of test [18]: ATG_GATA_CIS: Attagene CIS-FACTORIAL HepG2 Assay for human GATA Binding Protein (AID 2282944). The conditions noted are these: HepG2 GATA cis-element reporter, Attagene multiplex mRNA; actives raise or lower the signal. The method, boiled down:
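Transfected cis-reporter HepG2 cells were treated with chemicals for 24 hours. Total RNA was then converted to cDNA, amplified with reporter-specific primers and analysed by fluorescent capillary electrophoresis, using DMSO-treated wells as baseline.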

A short description of test [19]: ATG_GLI_CIS: Attagene CIS-FACTORIAL HepG2 Assay for human Zinc Finger Protein GLI1 (AID 2282945). The conditions noted are these: HepG2, Attagene cis-factorial reporter mRNA, GLI element; actives raise or lower the signal. The method in brief:
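Transiently transfected HepG2 cells report endogenous transcription factor activity via cis-element-driven reporter units. After 24 h compound exposure, reporter mRNA was measured by RT-PCR with capillary electrophoresis; bidirectional fitting against DMSO baseline.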

Test [20] deals with Aryl hydrocarbon receptor (Homo sapiens) (UniProt P35869). Nature of the test: ATG_Ahr_CIS: Attagene CIS-FACTORIAL HepG2 Assay for human Aryl Hydrocarbon Receptor (Ahr) (AID 2282930). The conditions noted are these: HepG2 AhR cis-factorial reporter transcription; actives raise or lower the signal. The method in brief: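 HepG2 cells transiently transfected with cis-element-driven multiplexed reporter units; endogenous AhR activity read as reporter mRNA 24 h after dosing, via RT-PCR, 6-FAM labelling, HpaI digestion and capillary electrophoresis. Bidirectional fit relative to DMSO.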
Aryl hydrocarbon receptor (Homo sapiens), sequence (P35869 whole entry, looked up): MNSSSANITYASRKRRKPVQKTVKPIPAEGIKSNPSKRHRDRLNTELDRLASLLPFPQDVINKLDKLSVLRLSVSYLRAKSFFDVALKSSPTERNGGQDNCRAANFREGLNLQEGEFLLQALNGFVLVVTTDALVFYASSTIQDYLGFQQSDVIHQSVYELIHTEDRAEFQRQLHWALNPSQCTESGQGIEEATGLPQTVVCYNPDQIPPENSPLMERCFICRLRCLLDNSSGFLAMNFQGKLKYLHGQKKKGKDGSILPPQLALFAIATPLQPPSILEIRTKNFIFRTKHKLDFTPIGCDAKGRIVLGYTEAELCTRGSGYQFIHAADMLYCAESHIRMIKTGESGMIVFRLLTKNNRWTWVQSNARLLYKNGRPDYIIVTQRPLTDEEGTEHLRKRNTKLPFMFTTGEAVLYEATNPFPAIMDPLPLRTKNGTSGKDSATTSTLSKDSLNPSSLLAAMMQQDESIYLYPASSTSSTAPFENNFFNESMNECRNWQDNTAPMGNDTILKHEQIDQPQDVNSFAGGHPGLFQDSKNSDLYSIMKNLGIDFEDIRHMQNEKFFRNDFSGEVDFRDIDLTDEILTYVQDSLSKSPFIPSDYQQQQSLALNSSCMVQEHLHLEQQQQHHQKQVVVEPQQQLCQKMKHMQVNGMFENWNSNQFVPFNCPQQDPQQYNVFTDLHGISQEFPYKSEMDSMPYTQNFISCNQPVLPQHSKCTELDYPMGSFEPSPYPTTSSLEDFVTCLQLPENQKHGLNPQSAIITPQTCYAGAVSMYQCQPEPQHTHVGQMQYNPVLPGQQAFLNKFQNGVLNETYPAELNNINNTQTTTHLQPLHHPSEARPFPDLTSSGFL

The source holds several records for some structures; these can differ, active in one and inactive in another. The source made the active and inactive calls. How the source made its calls: active means hit-call score of the fitted dose curve at least 0.9, where 1 is the maximum; inactive means score below 0.9.

Hepatocyte nuclear factor 3-beta (Homo sapiens), sequence (Q9Y261 whole entry, looked up): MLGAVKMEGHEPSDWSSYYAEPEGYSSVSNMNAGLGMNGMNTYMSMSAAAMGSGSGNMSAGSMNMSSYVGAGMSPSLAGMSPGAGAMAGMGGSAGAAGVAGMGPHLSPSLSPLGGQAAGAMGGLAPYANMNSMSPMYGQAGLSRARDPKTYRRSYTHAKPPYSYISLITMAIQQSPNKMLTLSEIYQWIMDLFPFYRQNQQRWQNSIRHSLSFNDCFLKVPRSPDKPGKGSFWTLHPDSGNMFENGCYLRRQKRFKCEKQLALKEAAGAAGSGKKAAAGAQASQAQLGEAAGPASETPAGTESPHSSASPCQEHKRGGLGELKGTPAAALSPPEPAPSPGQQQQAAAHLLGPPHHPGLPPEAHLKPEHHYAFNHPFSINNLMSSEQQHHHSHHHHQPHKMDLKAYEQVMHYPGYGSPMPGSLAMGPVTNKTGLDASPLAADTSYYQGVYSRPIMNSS
Transcription factor E2F1 (Homo sapiens), sequence (Q01094 whole entry, looked up): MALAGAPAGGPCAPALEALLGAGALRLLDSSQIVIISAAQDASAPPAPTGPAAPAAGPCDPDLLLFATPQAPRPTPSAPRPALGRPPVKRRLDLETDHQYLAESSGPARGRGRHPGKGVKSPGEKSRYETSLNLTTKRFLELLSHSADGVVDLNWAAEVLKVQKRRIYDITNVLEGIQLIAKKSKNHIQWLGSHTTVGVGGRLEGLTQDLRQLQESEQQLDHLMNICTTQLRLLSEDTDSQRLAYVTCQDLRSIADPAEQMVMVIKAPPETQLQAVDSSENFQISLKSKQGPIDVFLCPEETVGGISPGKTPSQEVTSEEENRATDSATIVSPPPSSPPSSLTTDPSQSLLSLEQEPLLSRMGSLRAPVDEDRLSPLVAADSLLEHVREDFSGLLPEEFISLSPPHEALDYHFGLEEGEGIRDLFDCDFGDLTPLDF
Retinoic acid receptor alpha (Homo sapiens), sequence (P10276 whole entry, looked up): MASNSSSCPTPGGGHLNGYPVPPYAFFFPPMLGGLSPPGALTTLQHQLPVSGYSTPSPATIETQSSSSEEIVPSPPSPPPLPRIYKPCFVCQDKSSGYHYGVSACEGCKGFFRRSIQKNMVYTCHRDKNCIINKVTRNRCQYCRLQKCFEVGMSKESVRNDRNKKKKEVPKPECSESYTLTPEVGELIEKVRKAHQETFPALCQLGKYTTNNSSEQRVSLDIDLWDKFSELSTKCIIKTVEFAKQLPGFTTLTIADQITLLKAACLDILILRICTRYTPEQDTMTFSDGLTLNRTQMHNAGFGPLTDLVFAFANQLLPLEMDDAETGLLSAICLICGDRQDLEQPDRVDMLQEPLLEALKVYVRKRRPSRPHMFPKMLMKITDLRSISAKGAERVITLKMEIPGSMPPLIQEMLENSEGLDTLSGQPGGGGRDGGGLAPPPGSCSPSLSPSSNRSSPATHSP
CCAAT/enhancer-binding protein beta (Homo sapiens), sequence (P17676 whole entry, looked up): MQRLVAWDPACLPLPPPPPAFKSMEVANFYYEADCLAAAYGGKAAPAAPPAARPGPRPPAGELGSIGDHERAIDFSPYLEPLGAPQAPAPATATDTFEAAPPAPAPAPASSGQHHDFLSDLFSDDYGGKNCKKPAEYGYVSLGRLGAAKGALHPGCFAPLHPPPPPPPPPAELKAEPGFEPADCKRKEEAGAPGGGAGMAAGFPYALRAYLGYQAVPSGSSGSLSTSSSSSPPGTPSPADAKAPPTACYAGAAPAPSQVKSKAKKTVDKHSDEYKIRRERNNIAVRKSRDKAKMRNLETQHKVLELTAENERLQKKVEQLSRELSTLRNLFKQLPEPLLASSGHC

For `CCCCOC(=O)c1ccccc1`, the call in test [1], in test [2], in test [3], in test [4], in [5] and in test [6] was inactive. The outcome in test [7], in test [8], in test [9], in test [10], in test [11] and in test [12] was inactive. The compound was classed as inactive in [13], in [14], in test [15], in test [16], in test [17] and in test [18]. In test [19], the result was inactive.

What is called AC50 is the concentration at which the activity in the assay is half-maximal. With `FC(F)C(F)(F)COCC1CO1` (stereo unspecified), the outcome in test [1], in [3], in test [4], in test [20], in test [5] and in test [6] was inactive. For the same compound, the result in [7], in test [8], in test [9], in test [10], in test [11] and in test [13] was inactive. The compound was called inactive in test [14], in [15], in test [16], in test [17], in test [18] and in [19]. Further, the AC50 in test [14] is 118 µM (active).

Regarding `CCOc1ccc2[nH]cc(C(=O)NCc3ccccc3)c(=O)c2n1`, the compound was classed as inactive in test [1], in test [3], in test [4], in [5], in test [6] and in test [7]. The compound was classed as inactive in test [8], in test [10], in test [11], in [12], in test [13] and in test [14]. The call in [15], in test [16], in [17], in test [18] and in test [19] was inactive. Moreover, the AC50 in test [20] was 4.77 µM (active).

The values above are taken from PubChem BioAssay (EPA / NIEHS).
